GIRK2 act: GIRK2 channel activators by thallium flux. P48051. HEK293 GIRK2/NPY4 cells, thallium flux fluorescence. activation (% efficacy), % for hits at 37.5 µM. 34,000 tested, under 10 active. AID 1259324;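 active means primary screen hit, no activity in plain HEK293 cells, and in GIRK2-only cells above 5% efficacy rising with concentration; inactive means the rest, including fluorescent compounds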;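 further: efficacy is normalized control-subtracted fluorescence 15 s after thallium addition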
GluA2 TARP mod: modulators of AMPA receptor GluA2-stargazin complexes | calls only at 30 µM | 40,000 compounds, 3.5% hits | O88602+P19491 | HEK293 GluA2+stargazin, membrane potential dye (FDSS), glutamate EC50; hits were called plate by plate, in both directions;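 active means any of four per-well response measures lying three or more SD from its plate-wide compound average, in either direction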
Calls only; - = inactive; . = not tested or not shown; + = active, no number. This is one part of a sample in which hits are shown more often than they occur.

SMILES | GIRK2 act | GluA2 TARP mod
O=C(Cn1nc(-n2cccn2)ccc1=O)Nc1ccc(S(=O)(=O)Nc2ncccn2)cc1 | - | -
O=C(NCc1cccs1)C(=O)Nc1ccc(O)cc1 | - | -
COc1cccc(CNC(=O)CCn2cnc3c(cnn3-c3ccc(F)cc3)c2=O)c1 | - | .
Cc1cccc(Nc2ccc(N3CCN(C(=O)C4CCC(=O)N4)CC3)nn2)n1 (stereo not given) | - | +
COCCNC(=O)C(=O)NCc1ccco1 | - | -
NC(=O)C1CCN(C(=O)Cc2cc(-c3ccc(F)cc3)on2)CC1 | - | -
COc1ccc(Cl)cc1S(=O)(=O)N1CCN(S(=O)(=O)c2cc(Cl)ccc2OC)CC1 | . | -
Cc1cc(Nc2ccccc2)nc(N2CCN(C(=O)c3ccc4c(c3)OCO4)CC2)n1 | . | -
O=[N+]([O-])c1ccc(S(=O)(=O)NCC2COC3(CCCCC3)O2)cc1 (stereo not given) | - | -
Cc1c(C)c(C)c(S(=O)(=O)NCCC(O)c2ccco2)c(C)c1C (stereo not given) | - | +
COc1cc(C(=O)NCC(c2ccccc2)N(C)C)c([N+](=O)[O-])cc1OC (stereo not given) | . | -
COc1ccc(C)cc1NC(=O)c1cc2c(=O)n3cc(C)ccc3nc2n1Cc1ccccc1 | - | +
Cc1ccc(S(=O)(=O)NCCn2nc(-c3ccc(Cl)cc3)ccc2=O)cc1C | . | -
CC(C)S(=O)(=O)c1cccc(C(=O)Nc2sccc2C#N)c1 | - | -
CCOC(=O)C1CCN(c2ccc(S(=O)(=O)C(F)(F)F)cc2[N+](=O)[O-])CC1 | . | -
COc1cccc(NC(=O)C(C)Sc2nnnn2-c2ccc(C)cc2)c1 (stereo not given) | . | -
COc1ccc(Cl)cc1C(=O)Nc1ccc(CC(=O)N2CCCC2)cc1 | - | -
CC(=O)OC(COc1ccc(N(C)C(C)=O)cc1)Cn1c2ccccc2c2ccccc21 (stereo not given) | - | +
Cc1ccc([N+](=O)[O-])cc1NC(=O)C(=O)NCC(c1cccc2ccccc12)N(C)C (stereo not given) | - | .
c1ccc(-c2cc(-c3nc(-c4ccccc4)no3)[nH]n2)cc1 | . | -
O=C(CS(=O)(=O)c1ccc(Cl)s1)Nc1cccc(C(F)(F)F)c1 | - | +
CCN1C(=O)C(C)(C)COc2cc(NC(=O)c3ccsc3)ccc21 | - | -
C=CCN1C(=O)SC(CC(=O)Nc2ccc(C(=O)OC)cc2)C1=O (stereo not given) | - | -
O=C(c1cccs1)N1CCN(c2cc(N3CCCC3)ncn2)CC1 | - | +
O=C(COc1ccc(C(=O)c2ccccc2)cc1)NCCn1nc(-c2ccc(Cl)cc2)ccc1=O | - | +
SMILES | GIRK2 act | GluA2 TARP mod
CCc1cccc2sc(N(Cc3ccncc3)C(=O)c3ccc(C#N)cc3)nc12 | - | +
O=C(Nc1cccc2nsnc12)c1cc(Cl)ccn1 | . | -
CCN(CC)c1ccc(C2C(C(=O)Nc3cccc(C(F)(F)F)c3)=C(C)NC3=C2C(=O)CCC3)cc1 (stereo not given) | . | -
CC(C)c1nnc(C2CCN(CC(=O)NCc3ccccc3)CC2)o1 | - | -
O=C(CSc1ccc(F)cc1)N1CCC(c2cccs2)CC1 | - | -
CC(=O)c1sc(NC(=O)c2ccc(S(=O)(=O)C(C)C)cc2)nc1C | . | +
O=c1[nH]c2sc3c(c2c(=O)n1-c1ccccc1)CCCC3 | - | -
O=C(Nc1ccc2sccc2c1)c1ccno1 | - | +
O=C(Nc1cccc(C(F)(F)F)c1)N1CCC2(CC1)NC(=O)N(Cc1ccccc1)C2=O | - | +
CC(C)(C)N1CC(c2nc3ccccc3n2Cc2ccccc2Cl)CC1=O (stereo not given) | . | +
COc1ccc(S(=O)(=O)N2CCN(c3ccc(Nc4ccncc4)nn3)CC2)cc1 | - | +
CCOC(=O)CN1C(=O)CN(C(=O)c2ccccc2)C1=S | . | +
CS(=O)(=O)c1ccc2nc(NC(=O)Cn3cccn3)sc2c1 | - | -
COCCn1c(=O)c2c(nc3n(-c4ccc(C)c(C)c4)c(C)cn23)n(C)c1=O | . | -
CNC(=O)c1nsc(C(=O)NCc2cccc(C(F)(F)F)c2)c1N | - | -
CCOc1ccc(-n2nnnc2SC(C)C(=O)Nc2cc(C)on2)cc1 (stereo not given) | . | +
COc1ccc(CCn2c(SCC(C)C)nc3c2c(=O)[nH]c(=O)n3C)cc1 | - | -
CCCn1c(-n2nc(C)c(C)c2C)nc2c1c(=O)n(CC(=O)OC)c(=O)n2C | . | -
Cc1cc(C)c(C(=O)NCC(c2cccn2C)N(C)C)c(C)c1 (stereo not given) | - | -
COc1ccc(-c2noc(CSc3nc4ccsc4c(=O)n3Cc3cccc(OC)c3)n2)cc1 | - | -
Cc1cc(C(=O)N2CCOCC2)nn1CC(=O)NCc1cccs1 | - | -
Cc1cc(Br)c2nc(-c3ccncc3)oc(=O)c2c1 | - | +
Cc1ccc(C(CNC(=O)Cc2cccc3ccccc23)N(C)C)cc1 (stereo not given) | - | +
CC1=NN(c2ccccc2)C(=O)C1C(=O)c1ccc(C)c(C)c1 (stereo not given) | - | +
O=C(Cc1ccc(Cl)cc1)N1CCN(c2ccc(Nc3ccccn3)nn2)CC1 | - | -
COc1ccc(C)cc1S(=O)(=O)N1CCN(c2ccc(-c3ccccc3)nn2)CC1 | - | -
C=CCN1C(=O)SC(CC(=O)Nc2ccc(NC(C)=O)cc2)C1=O (stereo not given) | - | -
COc1cccc(C(=O)Nc2nnc(-c3cc(OC)c(OC)c(OC)c3)o2)c1 | . | +
